Assay [1] is described as follows: Cell Proliferation Assay against the TMD8 Cell Line (Caspase readout at 8 hrs) (AID 651713). Also: potency is read from the fitted curve at half-maximal effect. In a few lines: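 Percent activity derived from Caspase-Glo signal, DMSO set to 0% and bortezomib (9.2 uM final) to 100%. TMD8 cells were exposed to compound for 8 h in RPMI with 5% FBS.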
Assay [2] has as its target Tyrosine-protein kinase Yes (Homo sapiens) (UniProt P07947). Kind of assay: qHTS for small molecule inhibitors of Yes1 kinase: Primary Screen (AID 686947). Also: nearly all actives have a fitted effect of over 60% in size. Also: potency is read from the fitted curve at half-maximal effect. In a few lines: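 ADP-Glo luminescence readout; final 4 nM Yes1, 0.1 mM ATP, 0.3 mg/mL poly(E4Y), Tris pH 7.5, MgCl2, DTT, Brij-35. 20 min compound preincubation, 60 min reaction at RT. Normalized to DMSO wells with and without enzyme.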

The nature of assay [3]: qHTS assay for small molecule agonists of the antioxidant response element (ARE) signaling pathway (AID 651741; active = well fitted activation curve with a large enough effect in the signal ratio; the % refers to the signal ratio; also: potency is read from the fitted curve at half-maximal effect; as to activation: % of control where 0% means no effect). In a few lines: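 Seeding 2,000 ARE-bla HepG2 cells per well preceded a 5 h incubation at 37 C/5% CO2 and a 16 h compound exposure at 37 C. Beta-lactamase reporter activity was then quantified by fluorescence after 2 h with LiveBLAzer B/G FRET substrate.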
Assay [4] is described as follows: qHTS assay for small molecule activators of the p53 signaling pathway (AID 651743; active = well fitted activation curve with a large enough effect in the signal ratio, not every such curve was filed as active; the % refers to the signal ratio; also: series mostly up to about 92 µM; % of control where 0% means no effect). As to conditions: HCT-116 p53RE-bla, beta-lactamase FRET ratio, 16 h; activation: active compounds read high. In a few lines: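 Screen for p53 pathway agonists uses stably transfected p53RE-bla HCT-116 cells, 4,000 per well, treated 16 h at 37 C with compounds in DMSO.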
The nature of assay [5]: qHTS assay for small molecule activators of the nuclear factor-kappa B (NF-kB) signaling pathway (AID 651749; active = well fitted activation curve with a large enough effect in the signal ratio; the % refers to the signal ratio; also: series mostly up to about 77 µM; % of control where 0% means no effect). The note with it: NF-kB-bla ME-180 cells, beta-lactamase FRET ratio, 16 h; active compounds read high. Put shortly:
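Stably transfected ME-180 line; NF-kB response element upstream of beta-lactamase. Treatment: compound or DMSO, 16 hr. Detection: fluorescent FRET substrate.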

Assay [6] is described as follows: qHTS assay for small molecule disruptors of the mitochondrial membrane potential - 1 hr assay (AID 651754; calls by dose curve; also: % is scaled to controls: 0 for no effect and ±100 for the full control effect; nearly all actives have a fitted effect of over 35% in size). In a few lines: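 Steps: seed HepG2 cells and let attach overnight; pin-transfer compound or vehicle; incubate 1 hr at 37C; add Mito-MPS dye for 30 min; read two-channel fluorescence for monomer and aggregate forms.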
Assay [7] can be described thus: qHTS assay for small molecule disruptors of the mitochondrial membrane potential - 5 hr assay (AID 651755; calls by dose curve; also: % is scaled to controls: 0 for no effect and ±100 for the full control effect; nearly all actives have a fitted effect of over 40% in size). In a few lines:
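HepG2, 2,000 cells/well, overnight attach; cpd or DMSO 5 hr, 37C/5% CO2; Mito-MPS 30 min 37C; fluor 490/535 + 540/590 nm.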

Assay [8] deals with Tumor necrosis factor (Homo sapiens) (UniProt P01375). Kind of assay: qHTS assay to identify small molecules that stimulate Tumor Necrosis Factor-alpha (TNF-alpha) secretion (AID 651757; active = well fitted curve in the direction sought with a large enough effect in the signal ratio; the % refers to the signal ratio; also: 0% is about no effect). Put shortly:
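Secreted TNF-alpha from compound-treated THP-1 cells (17 hrs, 37 C) was quantified with a homogeneous time-resolved fluorescence antibody assay.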

Assay [9] can be described thus: qHTS assay for environmental chemicals that activate the Aryl hydrocarbon Receptor (AhR) signaling pathway (AID 651777). Also: % of control where 0% means no effect; nearly all actives have a fitted effect of over 15% in size. The note with it: 1A2-DRE human hepatoma cells, luciferase, 24 h; active compounds read high. Put shortly:
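Human hepatoma 1A2-DRE cells, stably carrying a dioxin response element and CYP1A2 promoter driving luciferase, were exposed to compounds for 24 hr at 37 C and 5% CO2. Luciferase signal was then read after 30 min One-Glo at room temperature.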

The target in assay [10] is Peroxisome proliferator-activated receptor alpha (Homo sapiens) (UniProt Q07869). Put plainly: qHTS assay for small molecule agonists of the peroxisome proliferator-activated receptor alpha (PPARalpha) signaling pathway (AID 651778). Also: potency is read from the fitted curve at half-maximal effect. As to max response: % of control where 0% means no effect. As to conditions: PathHunter PPARalpha complementation, chemiluminescence, 6 h; max response: active compounds read high. Put shortly:
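Chemiluminescence from complemented enzyme reported PPARalpha activation in cells after 6 hr of compound treatment at 37 C. The detection reagent was incubated for 60 min at room temperature, and compounds were scored as agonists.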

Assay [11] addresses Nuclear receptor ROR-gamma (Homo sapiens) (UniProt P51449). Kind of assay: qHTS assay for small molecule antagonists of the retinoid-related orphan receptor gamma (ROR-gamma) signaling pathway (AID 651802).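 Also: CHO cells with doxycycline-induced ROR-gamma expression; series mostly up to about 92 µM; % is scaled to controls: 0 for no effect and ±100 for the full control effect; nearly all actives have a fitted effect of over 60% in size.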 In a few lines: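 Antagonism is scored as a fall in luminescence from a RORE-luciferase reporter in CHO cells expressing ROR under a TET-inducible promoter, measured 16hr after doxycycline induction in the presence of compound.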

A short description of assay [12]: qHTS assay for small molecule agonists of the antioxidant response element (ARE) signaling pathway measured by Nrf2-dependant transcriptional activity (AID 720636; active = well fitted curve in the direction sought with a large enough effect in the repeat runs; an effect the other way counts as inactive or inconclusive; also: % of control where 0% means no effect). Put shortly: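 ARE-luc HepG2 cells carrying an Nrf2-responsive luciferase reporter were plated in medium with 1% dialyzed FBS, left 6 hr at 37 C to attach, then exposed to compound for 16 hr. Luciferase luminescence was read after ONE-Glo addition.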

Assay [13] is described as follows: qHTS assay for small molecule antagonists of the retinoid-related orphan receptor gamma (ROR-gamma) signaling pathway - cell viability counter screen (AID 720652; active = well fitted curve in the direction sought with a large enough effect in the repeat runs; an effect the other way counts as inactive or inconclusive;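 also: CHO reporter cells with doxycycline-induced ROR-gamma expression; series mostly up to about 92 µM; compound exposure lasted 16 hr before ATP read; % is scaled to controls: 0 for no effect and ±100 for the full control effect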). Put shortly:
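Cytotoxicity is quantified via intracellular ATP (CellTiter-Glo luminescence) in doxycycline-induced CHO ROR response element-luciferase reporter cells treated with compound for 16 hr at 37 C, 5% CO2.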

Assay [14] can be described thus: qHTS assay for small molecule agonists of the antioxidant response element (ARE) signaling pathway measured by Nrf2-dependant transcriptional activity - cell viability counter screen (AID 720653; active = well fitted curve in the direction sought with a large enough effect in the repeat runs; an effect the other way counts as inactive or inconclusive; also: % is scaled to controls: 0 for no effect and ±100 for the full control effect). The note with it: ARE-bla HepG2 viability, CellTiter-Glo ATP luminescence, 16 h; active compounds read low. In a few lines: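 Cytotoxicity counter screen: intracellular ATP quantified by CellTiter-Glo luminescence in the same ARE-bla HepG2 plates, after 16 h compound exposure and a 2 h beta-lactamase substrate step.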

A short description of assay [15]: qHTS assay to identify small molecules that stimulate interleukin-8 (IL-8) secretion (AID 651758; active = well fitted activation curve with a large enough effect in the signal ratio; the % refers to the signal ratio; also: potency is read from the fitted curve at half-maximal effect; as to activation: 0% is about no effect). Put shortly: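 Secreted IL-8 measured by TR-FRET sandwich (cryptate and XL665 antibodies) from THP-1 cells exposed to compound overnight (16 hrs, 37 C).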

Each structure is given as a SMILES string. Where “and” joins values, the source holds several entries; their conditions need not be identical. Identical values can stand only once. Values without a mark were called inactive. Records with an inconclusive call do not appear. Calls of active or inactive are those of the source. Unless noted, calls follow the shape of the dose curve; as a rule, active = well fitted curve in the direction sought with a large enough effect; inconclusive = small, poorly fitted or top-dose-only effect, or another doubt; inactive = no such curve, though single readings can be large; an effect the other way counts as inactive or inconclusive.

Chain of Tyrosine-protein kinase Yes (Homo sapiens) (P07947 whole entry, looked up): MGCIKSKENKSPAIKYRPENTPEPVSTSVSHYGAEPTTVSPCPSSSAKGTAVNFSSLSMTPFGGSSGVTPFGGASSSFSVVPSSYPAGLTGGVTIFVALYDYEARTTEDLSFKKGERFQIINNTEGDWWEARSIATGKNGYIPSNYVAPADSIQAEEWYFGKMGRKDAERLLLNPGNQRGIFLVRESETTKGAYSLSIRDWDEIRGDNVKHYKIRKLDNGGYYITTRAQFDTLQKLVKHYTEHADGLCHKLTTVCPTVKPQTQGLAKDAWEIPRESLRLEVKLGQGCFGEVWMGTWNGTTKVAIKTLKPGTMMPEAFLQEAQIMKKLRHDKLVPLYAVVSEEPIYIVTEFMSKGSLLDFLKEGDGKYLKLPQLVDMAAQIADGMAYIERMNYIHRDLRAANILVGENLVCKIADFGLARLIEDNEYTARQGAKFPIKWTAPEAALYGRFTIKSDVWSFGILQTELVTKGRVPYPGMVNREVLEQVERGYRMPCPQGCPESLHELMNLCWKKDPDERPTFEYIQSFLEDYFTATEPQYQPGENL
Chain of Nuclear receptor ROR-gamma (Homo sapiens) (P51449 whole entry, looked up): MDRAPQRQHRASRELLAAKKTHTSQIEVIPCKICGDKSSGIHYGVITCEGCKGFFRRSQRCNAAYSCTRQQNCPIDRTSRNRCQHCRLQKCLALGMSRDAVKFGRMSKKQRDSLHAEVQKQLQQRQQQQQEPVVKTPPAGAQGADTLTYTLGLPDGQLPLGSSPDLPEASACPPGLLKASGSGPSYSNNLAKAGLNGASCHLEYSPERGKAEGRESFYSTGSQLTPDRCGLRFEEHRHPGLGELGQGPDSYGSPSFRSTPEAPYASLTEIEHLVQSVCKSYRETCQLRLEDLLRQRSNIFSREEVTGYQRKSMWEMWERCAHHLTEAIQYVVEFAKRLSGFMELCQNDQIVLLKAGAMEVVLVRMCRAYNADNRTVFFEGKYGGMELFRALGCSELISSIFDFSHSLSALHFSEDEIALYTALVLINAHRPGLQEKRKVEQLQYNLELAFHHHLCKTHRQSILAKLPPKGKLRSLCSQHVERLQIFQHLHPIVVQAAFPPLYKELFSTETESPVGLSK
Chain of Tumor necrosis factor (Homo sapiens) (P01375 whole entry, looked up): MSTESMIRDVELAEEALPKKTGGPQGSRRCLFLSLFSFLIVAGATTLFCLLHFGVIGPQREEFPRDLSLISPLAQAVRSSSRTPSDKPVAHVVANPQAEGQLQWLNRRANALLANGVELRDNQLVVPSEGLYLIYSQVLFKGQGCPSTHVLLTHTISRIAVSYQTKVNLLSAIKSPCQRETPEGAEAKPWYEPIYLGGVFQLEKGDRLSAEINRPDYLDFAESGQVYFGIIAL
Chain of Peroxisome proliferator-activated receptor alpha (Homo sapiens) (Q07869 whole entry, looked up): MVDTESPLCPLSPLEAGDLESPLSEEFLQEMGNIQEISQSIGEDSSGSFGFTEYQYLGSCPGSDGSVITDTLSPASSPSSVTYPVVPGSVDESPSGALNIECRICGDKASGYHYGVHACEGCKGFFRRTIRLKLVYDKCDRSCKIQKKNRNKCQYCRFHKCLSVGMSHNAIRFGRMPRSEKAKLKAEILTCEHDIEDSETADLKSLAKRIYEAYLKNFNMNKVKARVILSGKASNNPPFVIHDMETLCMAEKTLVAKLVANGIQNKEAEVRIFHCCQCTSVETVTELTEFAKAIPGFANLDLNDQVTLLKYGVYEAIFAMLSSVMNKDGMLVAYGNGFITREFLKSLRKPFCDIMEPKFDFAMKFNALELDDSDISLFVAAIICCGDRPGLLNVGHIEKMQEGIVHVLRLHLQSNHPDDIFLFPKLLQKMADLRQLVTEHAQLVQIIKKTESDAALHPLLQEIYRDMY

As for `O=C(O)CC/C=C\CC[C@H]1[C@@H](N2CCCCC2)[C@@H](O)C[C@@H]1OCc1ccc(-c2ccccc2)cc1`, the Potency result in [1] and in assay [2] was “inactive” throughout.
As for `CC(C)=O`, the Potency result in assay [3] is “inactive”. The activation is -0.255% in assay [4], 2.82% in [5] and -1.82% in assay [9]. Also, the outcome in assay [6], in [7], in [8], in [11], in assay [12] and in assay [13] was inactive. The results for the max response in assay [10] and in [14] were -7.67% and -3.47%, respectively.
For `CCC1(O)CC2CN(CCc3c([nH]c4ccccc34)[C@@](C(=O)OC)(c3cc4c(cc3OC)N(C=O)[C@H]3[C@](O)(C(=O)OC)[C@H](OC(C)=O)[C@]5(CC)C=CCN6CC[C@]43[C@@H]65)C2)C1` (some centres not stated), the Potency in assay [1] is 1.32 µM (active). Further, the Potency result in assay [2] is “inactive”.
As for `COC(=O)C1=C(C)NC(C)=C(C(=O)OCCCN2CCC(c3ccccc3)(c3ccccc3)CC2)[C@H]1c1cccc([N+](=O)[O-])c1`, the Potency entry in assay [2] was “inactive”.
For `CCOc1ccc2c(c1)C(C)=CC(C)(C)N2`, the Potency in [3] was 27.3 µM (active). Further, the activation was 3.65% in assay [4]; 3.55% and 2.98% in [9]. The outcome in [6], in [7], in assay [8], in [11] and in [13] was inactive. Further, the max response in assay [10] was -4.24% and -2.12%; in [14] it was -1.53% and -25.3%.
Regarding `CCC1(Cc2ccc(N)cc2)CCC(=O)NC1=O` (configuration not stated), the Potency result in [1] and in assay [2] was “inactive” in each case.
Consider `CN(NC(=O)CC(=O)NN(C)C(=S)c1ccccc1)C(=S)c1ccccc1`, for which the Potency entry in assay [1] and in assay [2] was “inactive” in each case.
For `O=C(O)CN(CCN(CC(=O)O)CC(=O)O)CC(=O)O`, the activation was -1.95% and 0.161% in [4]; 2.06% and 1.21% in assay [9]. Further, the max response is 2.01% and 0.29% in [10]; 14.1% and -8.31% in [14]. In [12], the compound was called inactive.
As for `C[C@H]1C[C@H]2[C@@H]3CCC4=CC(=O)C=C[C@]4(C)[C@@]3(F)[C@@H](O)C[C@]2(C)[C@@]1(O)C(=O)CO`, the activation in assay [4] is -9.59%; in assay [5], -3.68%; in assay [9], -2.62%. Further, the values for the max response in assay [10] and in assay [14] were -0.118% and -19.2%, respectively. Besides, the compound was called inactive in assay [12].
With `CCCCC/C=C\C/C=C\CCCCCCCC(=O)O`, the Potency entry in [3] was “inactive”. The activation in assay [4] was 1.23% and -4.95%; in [9] it was 0.916% and -0.698%. Moreover, the call in assay [6], in [7], in assay [8], in assay [11], in assay [12] and in assay [13] was inactive. For the same compound, the Potency in assay [10] is 44.7 µM (active) and 28.2 µM (active). Further, the max response in assay [14] is -8.45% and -16.5%.
On to `CCCCCCCC/C=C\CCCCCCCC(=O)O`, for which the Potency result in [3] and in assay [15] was “inactive” each time. The activation is 0.394% and 0.396% in assay [4]; -1.87% and 0.641% in assay [9]. For the same compound, the outcome in assay [6], in [7], in [8], in assay [12] and in [13] was inactive. For the same compound, the Potency in [10] is 35.5 µM (active). The max response in assay [14] is -10.5% and 3.78%.
As for `O=C(O)CCC(=O)C(=O)O`, the activation is -2.86% in assay [4], 0.211% in assay [5] and 0.4% in assay [9]. Moreover, the result in assay [8], in [11], in assay [12] and in assay [13] was inactive. For the same compound, in assay [15], the Potency entry is “inactive”. The max response in assay [10] is 4.88%; in [14], -1.5%.
`Nc1ccn([C@H]2CS[C@@H](CO)O2)c(=O)n1`: the Potency entry in [3] is “inactive”. The activation in assay [4] is -1.09%; in assay [5], -1.13%; in assay [9], 0.73%. Besides, the outcome in [6], in assay [7], in assay [8], in assay [11], in [12] and in [13] was inactive. Besides, the max response was -3.53% in assay [10] and 4.54% in assay [14].
For `NC(=O)Nc1cc(-c2ccc(CN3CCOCC3)c(F)c2)sc1C(=O)N[C@H]1CCCNC1`, the Potency in assay [2] was 0.0002 µM (active).
In the case of `CC(C)(C)NC(=O)[C@@H]1C[C@@H]2CCCC[C@@H]2CN1C[C@@H](O)[C@H](Cc1ccccc1)NC(=O)[C@H](CC(N)=O)NC(=O)c1ccc2ccccc2n1`, the outcome in assay [6], in [7] and in assay [8] was inactive. Besides, the activation in assay [9] was 0.529%. In addition, the max response in assay [10] is -0.457%; in assay [14], -9.17%.
For the compound `CC1=C(/C=C/C(C)=C/C=C/C(C)=C/CO)C(C)(C)CCC1`, the Potency in assay [3] was 68.6 µM (active) and 42.2 µM (active); in assay [15] it was 37.6 µM (active). Moreover, the activation in assay [4] was -4.27% and -5.83%; in assay [5] it was -0.416% and -2.98%; in assay [9] it was 1.25% and 1.27%. Besides, the result in assay [6] and in assay [8] was inactive. Further, the max response in [10] is -3.78% and -1.63%; in [14], -15.5% and 5.78%.

The values above are taken from PubChem BioAssay (NCATS).
